Source: PubChem (several laboratories)
Only some compounds are listed: those with a hit (about 3.6% of all), similar ones and a draw of the others.
Wnt act – Wnt/beta-catenin pathway activation | Wnt/beta-catenin reporter cell assay, activator, plate reader | activation, % at 9.35 µM | 300,000 tested, 1.2% active | AID 743398; in the data active = activation above about 30%, passing the limit was not always enough; inconclusive = no clear call, values can overlap the other calls;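 note: 0% = neutral control wells and 100% = positive control wells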
MITF act – activators of MITF-driven TRPM1 promoter activity in SK-MEL-5 cells | SK-MEL-5 TRPM1-promoter luciferase, 24 h; % of positive control, neutral wells = 0 | activation, % at 12.5 µM | 300,000 tested, 0.75% active | AID 588334;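 active = mean activation of at least 80% with every replicate also reaching 80%; inconclusive = mean reaches 80% but some replicate falls short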;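 note: 0% = neutral control wells and 100% = parthenolide positive control wells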
A3G deaminase – inhibitors of human APOBEC3G DNA deaminase. inhibition, % at 20 µM. 330,000 tested, 0.28% active. Q9HC16. recombinant A3G, ssDNA deamination FAM/TAMRA fluorescence;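 active = inhibition of at least 40% at 20 µM, with no more than 30% in the related APOBEC3A deaminase screen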;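 note: plate controls were DMSO wells with A3G for no effect and wells lacking A3G enzyme for full effect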
Target sequence (Q9HC16 whole entry, looked up): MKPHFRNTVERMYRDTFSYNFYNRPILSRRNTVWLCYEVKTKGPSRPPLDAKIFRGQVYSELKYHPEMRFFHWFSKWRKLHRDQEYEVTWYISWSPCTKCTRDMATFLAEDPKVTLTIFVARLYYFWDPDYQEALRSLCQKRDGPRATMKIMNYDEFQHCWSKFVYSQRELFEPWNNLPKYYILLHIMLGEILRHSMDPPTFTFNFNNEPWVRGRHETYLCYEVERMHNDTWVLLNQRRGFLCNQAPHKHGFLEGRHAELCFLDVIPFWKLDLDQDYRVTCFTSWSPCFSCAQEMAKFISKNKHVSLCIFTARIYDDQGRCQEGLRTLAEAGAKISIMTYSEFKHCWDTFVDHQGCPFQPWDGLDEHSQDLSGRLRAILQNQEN
A3A deaminase – inhibitors of human APOBEC3A DNA deaminase. P31941. inhibition, % at 20 µM. 330,000 tested, 0.41% active. recombinant A3A, FAM/TAMRA ssDNA deamination fluorescence. AID 493011;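 active = at least 40% inhibition at 20 µM here, with at most 30% in a related deaminase screen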;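 note: plate controls were A3A with DMSO for no effect and wells lacking A3A enzyme for full effect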
Target sequence (P31941 whole entry, looked up): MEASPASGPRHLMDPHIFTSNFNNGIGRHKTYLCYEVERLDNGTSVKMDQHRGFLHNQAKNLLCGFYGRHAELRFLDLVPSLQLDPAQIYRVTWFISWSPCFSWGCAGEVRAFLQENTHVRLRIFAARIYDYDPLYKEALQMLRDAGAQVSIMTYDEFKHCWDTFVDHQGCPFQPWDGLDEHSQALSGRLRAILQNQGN
esBAF inh – SWI/SNF esBAF complex inhibition. mouse ES cells, Bmi1-luciferase knock-in reporter, 24 h; 100% = twice the neutral-well signal. reporter increase, % at 12.5 µM. 350,000 tested, 2% active; in the data active = activation above about 40%; inconclusive = no clear call, values can overlap the other calls;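 note: 0% = median of the plate's neutral control wells and 100% = double that signal; a rise in the Bmi1 reporter signal indicates esBAF inhibition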
PHOSPHO1 inh – inhibitors of human PHOSPHO1 phosphatase. inhibition, % at 13.3 µM. recombinant PHOSPHO1, absorbance phosphatase assay. 290,000 tested, 1.1% active; in the data active = inhibition above about 60%
The depositor's hits bear a star; ? = inconclusive; / = no result shown.

SMILES | Wnt act | MITF act | A3G deaminase | A3A deaminase | esBAF inh | PHOSPHO1 inh
O=S(=O)(/N=C(/Nc1nc2ccccc2s1)c1ccccc1)c1ccccc1 | 50* | 51 | -1 | -1 | 66* | /
CC(C)NC(=O)N(C)C[C@@H]1OCCCC[C@@H](C)Oc2ccc(NS(=O)(=O)c3cn(C)cn3)cc2C(=O)N([C@H](C)CO)C[C@H]1C | / | / | / | / | -4 | /
CCC(=O)N1[C@H](CO)[C@@H](c2ccc(-c3ccccc3)cc2)[C@@H]1CN(C)C(C)=O | / | / | / | / | 2 | /
O=C(c1ccco1)[C@@H]1[C@@H]2C(=O)N(c3ccc(Br)cc3)C(=O)[C@@H]2C2c3ccccc3C=CN21 (stereo partly drawn) | -1 | -26 | / | / | 10 | 68*
CCOc1ccccc1NC(=O)CN1C(=O)C(C)SC(C)C1=O (stereo not drawn) | 39* | -10 | 2 | 4 | / | 28
O=C(Nc1ccc2c(c1)OCO2)N[C@@H]1CC[C@@H](CCNC(=O)C2CC2)O[C@@H]1CO | / | / | / | / | 1 | /
Cc1ccc(NC(=O)N2C(=O)C3(OCCO3)c3ccccc32)cc1 | / | 71 | -4 | -3 | 58* | -4
C[C@@H]1CCCCO[C@H](CN(C)C(=O)Cc2ccccc2)[C@@H](C)CN([C@@H](C)CO)C(=O)c2cc(NS(=O)(=O)c3ccc(F)cc3)ccc2O1 | / | / | / | / | -1 | /
Fc1ccc(-c2csc(N3CCC(c4ccccc4)C3)n2)cc1 (stereo not drawn) | 4 | 64 | -4 | -3 | 50* | -2
C=CCn1c(N)c(C(=O)N2CCOCC2)sc1=S | / | -1 | -7 | -4 | -1 | -25
O=c1cc(-c2ccccc2)[nH]c2nc3ccccc3n12 | 47* | 16 | -5 | -1 | -7 | -10
CCN(CC)S(=O)(=O)c1cccc(-c2nnc(SCCOc3ccccc3)o2)c1 | / | 20 | 3 | 1 | / | 1
CCC(=O)NC[C@H]1[C@@H](c2ccccc2)[C@H](CO)N1C(=O)C1CC1 | / | / | / | / | -1 | /
Cc1noc(C)c1NC(=O)Nc1ccc2c(c1)C(=O)N([C@H](C)CO)C[C@H](C)[C@@H](CN(C)Cc1ccncc1)OCCCC[C@H](C)O2 | / | / | / | / | -4 | /
CCc1ccc(-c2csc(NC(=O)C3=COCCO3)n2)cc1 | ? | 82* | -6 | 2 | 75* | /
O=C(/C=C/c1cccs1)Nc1ccncc1 | 7 | 42 | -3 | 1 | / | 9
Cc1ccc(N2CN=c3s/c(=C\c4ccccn4)c(=O)n3C2)cc1 | 3 | 51 | -9 | -3 | 77* | -15
Cc1cccc(C)c1OCc1nnc(NC(=O)CSc2ccc(Cl)cc2)s1 | 0 | -8 | -5 | -2 | 2 | -18
COc1ccc(NC(=S)Nc2cc(-c3ccccc3)[nH]n2)cc1Cl | 6 | 0 | 2 | 2 | 6 | 69*
O/N=C/c1ccc2ccccc2n1 | 36* | / | -2 | -1 | / | 18
COc1ccc(Nc2oc(-c3ccc(OC)cc3)nc2C#N)cc1 | 32* | / | -2 | -4 | / | 32
Cc1cccc(/C=N/NC(=O)C(C)Nc2cccc3ccccc23)n1 (stereo not drawn) | / | -12 | -6 | -7 | 6 | 80*
O=c1cc(/C=C/c2ccccc2)oc2ccccc12 | / | 32 | -6 | -4 | 59* | 19
CN(C(=O)COc1cc(C(F)(F)F)nn1C)c1ccccc1 | -2 | -4 | -7 | -1 | / | 50
O=C1CCCC(O)=C1C(C#Cc1ccccc1)C1=C(O)CCCC1=O | / | -28 | 1 | 2 | 8 | 28
SMILES | Wnt act | MITF act | A3G deaminase | A3A deaminase | esBAF inh | PHOSPHO1 inh
COc1ccccc1S(=O)(=O)N1CC[C@H]2[C@H](CO)Nc3ccc(Br)cc3[C@H]21 | / | / | / | / | 1 | /
CC(C)c1ccc(S(=O)(=O)N2CCN(CCC(=O)Nc3ccc(N(C)C)cc3)CC2)cc1 | / | -16 | / | / | 7 | 83*
COC(=O)C[C@@H]1CC[C@@H]2[C@@H](COc3ccc(NC(=O)Nc4cccc(C)c4)cc3C(=O)N2C)O1 | / | / | / | / | 8 | /
O=C(C[C@H]1CC[C@@H](NC(=O)c2ccncc2)[C@H](CO)O1)NCC1CCCCC1 | / | / | / | / | -2 | /
CCCNC(=O)Nc1ccc2c(c1)C(=O)N(C)C[C@@H](OC)[C@@H](C)CN(Cc1ccc(-c3ccccn3)cc1)[C@H](C)CO2 | / | / | / | / | 7 | /
CC(C)NC(=O)N(C)C[C@@H]1Oc2ccc(NS(=O)(=O)c3ccc(F)cc3)cc2C(=O)N([C@H](C)CO)C[C@H]1C | / | / | / | / | -4 | /
COc1ccc(NC(=O)N(C)C[C@H]2OCCCC[C@@H](C)Oc3ccc(NC(=O)Nc4ccc(C(F)(F)F)cc4)cc3C(=O)N([C@H](C)CO)C[C@H]2C)cc1 | / | / | / | / | -3 | /
CCC(=O)/C=C1\Sc2ccc(OC)cc2N1CC | -1 | / | -2 | 0 | 7 | 28
COc1cc2ccccc2cc1C(=O)NC1CCCC1 | 5 | 12 | -6 | -2 | 96* | /
O=C(Nc1nc(COc2ccccc2)cs1)C1CCC1 | 46* | 45 | 1 | 0 | 64* | -38
COc1ccc(CCNC(=O)COC(=O)/C=C/c2ccc3c(c2)OCO3)cc1 | -3 | 14 | 14 | 3 | 47* | /
CCN1[C@@H]2c3ccc(-c4cccc(F)c4)c(=O)n3C[C@H]1[C@H](CO)[C@H]2C(=O)N(C)C | / | / | / | / | -2 | /
O=S(=O)(Cc1cc(-c2ccccc2Cl)no1)c1ccccc1 | -2 | 90* | -8 | -1 | 53* | 4
COc1cccc(NC(=O)NC2CCCCCCC2)c1 | 13 | 89* | -2 | 3 | 39 | 26
Cc1cccnc1NC(=S)NC(=O)c1oc2ccccc2c1C | 25 | 60 | -8 | -5 | 74* | 16
COc1cc(NC(=O)c2ccc3c(c2)OCO3)ccc1NC(=O)C(C)C | 1 | / | -7 | -1 | 52* | 15
O=C(NCC[C@H]1CC[C@@H](NC(=O)c2cnccn2)[C@@H](CO)O1)Nc1ccc(Cl)cc1 | / | / | / | / | 6 | /
Cc1noc(C)c1NC(=O)NCC[C@@H]1CC[C@@H](NC(=O)c2ccncc2)[C@@H](CO)O1 | / | / | / | / | 3 | /
C[C@H](CO)N1C[C@H](C)[C@H](CN(C)C(=O)Nc2ccc3c(c2)OCO3)OCCCC[C@H](C)Oc2ccc(NC(=O)Nc3ccccc3)cc2C1=O | / | / | / | / | 2 | /
Cc1cc(/C=N\NC(=O)c2cccs2)c(C)n1-c1ccc2ncccc2c1 | 2 | 72 | -3 | 5 | 72* | 38
CNC[C@H]1Oc2ncc(Br)cc2C(=O)N([C@H](C)CO)C[C@@H]1C | / | / | / | / | -1 | /
Cc1cc(C)c(-c2csc(NC(=O)C3=COCCO3)n2)c(C)c1 | 0 | -8 | -3 | -3 | 29 | /
COc1cc([N+](=O)[O-])ccc1N=Nc1c(N)[nH]n(-c2ccccc2)c1=O | -2 | 5 | -1 | -1 | / | -53
Cn1c(SCC(=O)NCCN2C(=O)CSC2=O)nnc1-c1ccccc1 | -1 | -1 | 0 | 1 | / | -7
Clc1ccc(C2=NNC(=NCc3ccccc3)SC2)cc1 | 5 | 54 | -6 | 3 | / | -10
CCOc1ccc(C(=O)NC2CCCCCCC2)cc1 | 42* | 79 | -7 | 1 | / | /
O=[N+]([O-])c1ccc(N/N=C/c2c[nH]c3ccccc23)cc1 | 3 | 52 | -4 | -1 | 34 | 9
